Bioassay records deposited in PubChem BioAssay by several laboratories.
rCAG RNA binder: molecules binding r(CAG) RNA repeats | r(CAG) RNA repeat, TO-PRO-1 dye displacement fluorescence | inhibition, % at 3 µM | actives 1.3% (n = 370,000) | AID 651821;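 active = inhibition above the plate cutoff, the mean of all test compounds on that plate plus 3 SD, cut at about 35% in these data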;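 also: 0% = DMSO alone and 100% = 100 µM mitoxantrone as full dye displacement; higher means more dye released from RNA so lower well fluorescence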
NadD block: inhibitors of Staphylococcus aureus NadD; purified NadD enzyme, colorimetric absorbance read-out; inhibition, % at 20 µM; actives 0.78% (n = 360,000); in the data active = inhibition above about 26%
FAS-TE inh: inhibitors of human fatty acid synthase thioesterase domain; recombinant FAS-TE, OMFH fluorogenic substrate, fluorescence endpoint; inhibition, % at 15 µM; actives 0.67% (n = 360,000); AID 602261;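 active = compounds whose normalised, plate-corrected inhibition of enzyme fluorescence in the single-dose primary screen is 50% or more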;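 also: 0% = DMSO with enzyme and 100% = substrate without enzyme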
Target sequence (P49327 whole entry, looked up, the tested form may be a part): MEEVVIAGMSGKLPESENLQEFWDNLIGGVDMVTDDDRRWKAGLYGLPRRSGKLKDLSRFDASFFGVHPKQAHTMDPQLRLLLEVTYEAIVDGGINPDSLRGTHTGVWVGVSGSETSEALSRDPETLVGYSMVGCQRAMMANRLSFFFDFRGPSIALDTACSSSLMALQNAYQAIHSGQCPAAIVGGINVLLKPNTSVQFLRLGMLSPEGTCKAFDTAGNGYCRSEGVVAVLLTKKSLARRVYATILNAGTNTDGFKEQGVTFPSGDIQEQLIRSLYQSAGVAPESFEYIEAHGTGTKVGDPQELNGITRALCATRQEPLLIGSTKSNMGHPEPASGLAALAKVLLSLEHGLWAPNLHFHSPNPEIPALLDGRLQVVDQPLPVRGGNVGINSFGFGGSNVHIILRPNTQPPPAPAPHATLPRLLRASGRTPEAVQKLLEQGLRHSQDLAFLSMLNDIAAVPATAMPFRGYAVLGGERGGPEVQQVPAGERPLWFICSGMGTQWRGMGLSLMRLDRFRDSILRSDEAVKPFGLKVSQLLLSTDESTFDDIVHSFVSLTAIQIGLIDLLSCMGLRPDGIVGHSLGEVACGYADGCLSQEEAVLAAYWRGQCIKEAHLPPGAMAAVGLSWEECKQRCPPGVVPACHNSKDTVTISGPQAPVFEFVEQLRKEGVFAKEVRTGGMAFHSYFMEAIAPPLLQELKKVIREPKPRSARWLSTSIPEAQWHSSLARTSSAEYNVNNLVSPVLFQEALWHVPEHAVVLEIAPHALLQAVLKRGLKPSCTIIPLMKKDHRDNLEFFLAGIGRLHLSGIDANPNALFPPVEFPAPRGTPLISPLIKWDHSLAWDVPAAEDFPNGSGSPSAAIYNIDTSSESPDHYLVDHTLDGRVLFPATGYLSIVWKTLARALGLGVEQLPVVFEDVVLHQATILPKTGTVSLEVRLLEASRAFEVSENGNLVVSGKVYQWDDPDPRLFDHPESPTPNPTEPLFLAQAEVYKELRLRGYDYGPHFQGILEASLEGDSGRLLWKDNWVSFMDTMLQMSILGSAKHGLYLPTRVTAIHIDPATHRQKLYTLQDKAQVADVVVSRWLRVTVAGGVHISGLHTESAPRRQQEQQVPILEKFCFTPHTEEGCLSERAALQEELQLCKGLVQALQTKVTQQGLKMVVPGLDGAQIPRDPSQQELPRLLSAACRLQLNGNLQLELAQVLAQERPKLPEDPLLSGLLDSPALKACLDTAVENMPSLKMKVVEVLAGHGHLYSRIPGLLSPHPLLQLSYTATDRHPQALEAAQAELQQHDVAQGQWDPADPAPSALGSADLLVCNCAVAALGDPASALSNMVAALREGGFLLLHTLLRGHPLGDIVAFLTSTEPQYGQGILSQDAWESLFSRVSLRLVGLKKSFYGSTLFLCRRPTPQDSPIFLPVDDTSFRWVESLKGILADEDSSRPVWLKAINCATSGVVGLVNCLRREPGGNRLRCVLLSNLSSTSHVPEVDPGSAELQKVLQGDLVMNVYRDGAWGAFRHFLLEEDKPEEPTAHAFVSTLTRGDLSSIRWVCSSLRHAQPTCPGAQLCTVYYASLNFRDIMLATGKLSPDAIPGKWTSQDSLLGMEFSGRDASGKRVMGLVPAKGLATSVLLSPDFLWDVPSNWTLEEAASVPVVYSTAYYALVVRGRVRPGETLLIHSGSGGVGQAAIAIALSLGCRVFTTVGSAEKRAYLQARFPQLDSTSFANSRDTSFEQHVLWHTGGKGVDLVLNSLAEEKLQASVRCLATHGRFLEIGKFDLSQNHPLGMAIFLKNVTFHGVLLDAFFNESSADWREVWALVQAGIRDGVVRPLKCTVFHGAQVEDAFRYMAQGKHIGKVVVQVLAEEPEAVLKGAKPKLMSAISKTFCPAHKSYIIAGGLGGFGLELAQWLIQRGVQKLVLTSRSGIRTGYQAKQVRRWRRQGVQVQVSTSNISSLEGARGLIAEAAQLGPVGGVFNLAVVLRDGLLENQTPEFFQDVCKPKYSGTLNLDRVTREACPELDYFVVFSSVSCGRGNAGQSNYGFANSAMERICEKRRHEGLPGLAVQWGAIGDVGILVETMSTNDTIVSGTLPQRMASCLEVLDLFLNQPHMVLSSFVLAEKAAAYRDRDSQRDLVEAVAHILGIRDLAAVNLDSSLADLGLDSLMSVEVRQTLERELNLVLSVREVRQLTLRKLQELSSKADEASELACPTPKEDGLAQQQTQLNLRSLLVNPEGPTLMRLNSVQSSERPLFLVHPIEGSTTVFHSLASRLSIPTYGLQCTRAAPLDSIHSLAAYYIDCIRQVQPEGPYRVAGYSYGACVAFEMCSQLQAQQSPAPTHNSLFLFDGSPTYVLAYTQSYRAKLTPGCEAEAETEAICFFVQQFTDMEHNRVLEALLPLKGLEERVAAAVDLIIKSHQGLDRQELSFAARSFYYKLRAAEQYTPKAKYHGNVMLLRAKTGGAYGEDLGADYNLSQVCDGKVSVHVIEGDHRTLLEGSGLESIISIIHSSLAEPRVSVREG
GRIN3A LBD mod: NR3A (human) ligand-binding domain modulation. NR3A LBD differential scanning fluorimetry, Tm shift; 0% = protein alone, 100% = glycine-bound protein. Tm shift relative to glycine control, % at 25 µM. actives 2.5% (n = 340,000). AID 1259313;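 active = melting temperature shift of at least 10% of the positive control shift, at one fixed dose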
Active calls of the source: *. Sampled rows, rich in hits. Any-hit rate of the full collection: about 4.3%.

Results for O=C(N/N=C/c1ccccc1O)c1ccncc1 ?
rCAG RNA binder: 1; NadD block: 0; FAS-TE inh: 1; GRIN3A LBD mod: 21*

What do the screens show for `CC1(c2ccccc2)CC(C)(C)N2C(=O)C3(C(C#N)=C(N)Oc4cc(O)ccc43)c3cccc1c32` (centres undefined)?
rCAG RNA binder: 6; NadD block: 5; FAS-TE inh: 52*; GRIN3A LBD mod: 0

How did CCCc1c(C)nn(C(=O)/C(C#N)=N/Nc2ccccc2[N+](=O)[O-])c1C do in these assays?
rCAG RNA binder: -1; NadD block: -2; FAS-TE inh: 0; GRIN3A LBD mod: 15*

Results for CN1C(=O)c2cc(NC(=O)Nc3ccccc3)ccc2OC[C@H]2O[C@@H](CC(=O)NCC(F)(F)F)CC[C@@H]21 ?
rCAG RNA binder: 1

Results for O=C(C1CCCN(S(=O)(=O)c2cccs2)C1)N1CCN(Cc2ccccc2)CC1 (centres undefined) ?
rCAG RNA binder: 2

How did CC(C)(C)NC(=O)c1cc(-c2ccccc2)n[nH]1 do in these assays?
rCAG RNA binder: -3; NadD block: -2; FAS-TE inh: -3; GRIN3A LBD mod: 1

What do the screens show for `c1ccc2c(Cn3nnc4ccccc43)cccc2c1`?
rCAG RNA binder: -3; NadD block: -9; FAS-TE inh: 8; GRIN3A LBD mod: 11*

Results for O=C(Nc1ccccc1)Nc1cccc(Cl)c1 ?
rCAG RNA binder: 5; NadD block: 6; FAS-TE inh: 13; GRIN3A LBD mod: 29*

What do the screens show for `COc1ccc(C(=O)NC(=S)Nc2ccc(NC(=O)c3ccco3)cc2)cc1[N+](=O)[O-]`?
rCAG RNA binder: 0; NadD block: 3; FAS-TE inh: -2; GRIN3A LBD mod: 30*

What do the screens show for `COc1cc(NC(=O)C2CCCN(S(=O)(=O)c3cc(OC)ccc3OC)C2)cc(OC)c1` (centres undefined)?
rCAG RNA binder: 4

What do the screens show for `c1ccc(Cn2c(-c3ccccc3)nc3nc4ccccc4nc32)cc1`?
rCAG RNA binder: 0; NadD block: 0; FAS-TE inh: 21; GRIN3A LBD mod: 18*

What do the screens show for `Cc1cc(/C=C2/SC(=O)NC2=O)c(C)n1-c1ccc(N2CCOCC2)cc1`?
rCAG RNA binder: 10; NadD block: 11; FAS-TE inh: -6; GRIN3A LBD mod: -6

What do the screens show for `Nc1[nH]c(C(=O)c2ccccc2)c(-c2cccc3ccccc23)c1C(=O)NC1CCCCC1`?
rCAG RNA binder: 7

How did O=C(O)c1cc(C(=O)O)cc(-c2ccc(/C=c3/sc4nc5ccccc5n4c3=O)o2)c1 do in these assays?
GRIN3A LBD mod: 10*

What do the screens show for `CCCC(=O)N1CCC[C@]2(CC[C@H](CCC(C)=O)O2)C1`?
rCAG RNA binder: 3

How did CNc1oc(-c2ccc(OCc3ccccc3)cc2)nc1C#N do in these assays?
rCAG RNA binder: 6; NadD block: -3; FAS-TE inh: 10; GRIN3A LBD mod: 33*

What do the screens show for `O=C(Nc1ccc(Oc2ncnc3cc(Cl)ccc23)nc1)c1cccs1`?
rCAG RNA binder: -1; NadD block: -5; FAS-TE inh: 2; GRIN3A LBD mod: 11*

What do the screens show for `COc1ccc(NC(=O)c2cc(-c3cc(C)cc(C)c3O)n[nH]2)cc1Cl`?
rCAG RNA binder: 23; NadD block: 26; FAS-TE inh: 16; GRIN3A LBD mod: 36*

Results for O=C(CSc1nnc(COc2ccccc2)n1-c1ccccc1)Nc1ccc2c(c1)OCO2 ?
rCAG RNA binder: 3

Results for COC(=O)c1sc(NC(=O)CC(C)C)c(C(=O)OC)c1C ?
rCAG RNA binder: 2; NadD block: -7; FAS-TE inh: 12; GRIN3A LBD mod: 21*

How did CCCCCCNC(=O)C1CSCCS(=O)(=O)N1Cc1ccc(C)cc1 (centres undefined) do in these assays?
rCAG RNA binder: -1

How did O=C(Nc1ccc2nc(-c3ccc(Br)o3)[nH]c2c1)c1ccco1 do in these assays?
rCAG RNA binder: 6; NadD block: -4; FAS-TE inh: -1; GRIN3A LBD mod: 10*

How did CCOc1ccc(C(=O)OCC(=O)NCCNC(=O)COC(=O)c2ccc(OCC)cc2)cc1 do in these assays?
rCAG RNA binder: -5; NadD block: -4; FAS-TE inh: -7; GRIN3A LBD mod: 14*

What do the screens show for `O=C(Nc1cccc(Cl)c1)Nc1ccc2nccnc2c1`?
rCAG RNA binder: 15; NadD block: -5; FAS-TE inh: -38; GRIN3A LBD mod: 35*

What do the screens show for `CCCCc1c(-c2ccccc2OC)ncn1Cc1cccc(F)c1`?
rCAG RNA binder: 0

Results for C=C(C)COc1ccc(-c2[nH]ncc2-c2ccc(Br)cc2)c(O)c1 ?
rCAG RNA binder: 9; NadD block: 2; FAS-TE inh: -18; GRIN3A LBD mod: 30*

What do the screens show for `C[C@H]1CN([C@@H](C)CO)C(=O)c2cccc(NC(=O)Nc3ccc(C(F)(F)F)cc3)c2O[C@H]1CN(C)C`?
rCAG RNA binder: -6; NadD block: -7; FAS-TE inh: -5; GRIN3A LBD mod: -5

How did C=C1C(=O)C=C2CN(C(=O)c3ccccc3)[C@@](Cc3ccc(F)cc3)(C(=O)OC)[C@@H]12 do in these assays?
NadD block: 8; FAS-TE inh: -2; GRIN3A LBD mod: 12*

How did Cc1cccc2nc(-c3ccccc3)c(-c3ccc(CN4CCC(n5cc(-c6ccccc6)[nH]c5=O)CC4)cc3)nc12 do in these assays?
rCAG RNA binder: 11

What do the screens show for `Cc1ccccc1OCC(=O)N/N=C/c1ccc(Sc2nc3ccccc3s2)o1`?
rCAG RNA binder: 1; NadD block: 14; FAS-TE inh: 23; GRIN3A LBD mod: 1

How did C[C@H]1COc2cc(Br)ccc2S(=O)(=O)N1Cc1cn(CCC2OCCO2)nn1 do in these assays?
rCAG RNA binder: 1

Results for COCCCN1C(=O)[C@H](CC(=O)NCc2cccs2)[C@]2(C(=O)OC)CCCCC=C12 ?
rCAG RNA binder: 5

How did COc1ccccc1-c1cnn2c(NCc3ccccc3)cc(C)nc12 do in these assays?
rCAG RNA binder: 1; NadD block: 6; FAS-TE inh: 17; GRIN3A LBD mod: 10*

Results for N#CCSc1nnc2sc3ccccc3n12 ?
rCAG RNA binder: 1; NadD block: -2; FAS-TE inh: -2; GRIN3A LBD mod: 3

Results for Cc1nc(Nc2cccc(F)c2)c2oc3ccccc3c2n1 ?
rCAG RNA binder: -2; NadD block: -9; FAS-TE inh: 12; GRIN3A LBD mod: 28*

Results for COc1cc2cccc(OC)c(=O)c2c(O)c1OC ?
rCAG RNA binder: -4; NadD block: 7; FAS-TE inh: 4; GRIN3A LBD mod: 1

How did O=[N+]([O-])c1ccc(N/N=C\c2ccccc2OCc2ccccc2)cc1 do in these assays?
rCAG RNA binder: 13; NadD block: 1; FAS-TE inh: 8; GRIN3A LBD mod: 20*

How did CCN(CC)S(=O)(=O)c1ccc(N2CCOCC2)c(NC(=O)c2cccc3c(=O)c(C)c(-c4ccccc4)oc23)c1 do in these assays?
rCAG RNA binder: 5; NadD block: 13; FAS-TE inh: 36; GRIN3A LBD mod: -1
